KDM4E inh – inhibitors of human JMJD2E histone demethylase. Potency, µM (highest dose often 57.1 µM), for inactives: at the highest dose activity change, negative = inhibition, most hits filed as inhibitors. B2RXH2. JMJD2E catalytic domain, FDH-coupled NADH fluorescence (FDH is formaldehyde dehydrogenase). actives 1.6% (n = 230,000); active means well fitted inhibition curve with a large enough effect, not every such curve was filed as active; inconclusive means small, poorly fitted or top-dose-only effect, or another doubt; inactive means no such curve, though single readings can be large or run the other way;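 further: potency means the concentration at half of the fitted maximal effect; 0% = wells with enzyme and -100% = buffer wells without enzyme; nearly all actives have a fitted effect of over 50% in size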
Target sequence (B2RXH2 1-337 limits assumed): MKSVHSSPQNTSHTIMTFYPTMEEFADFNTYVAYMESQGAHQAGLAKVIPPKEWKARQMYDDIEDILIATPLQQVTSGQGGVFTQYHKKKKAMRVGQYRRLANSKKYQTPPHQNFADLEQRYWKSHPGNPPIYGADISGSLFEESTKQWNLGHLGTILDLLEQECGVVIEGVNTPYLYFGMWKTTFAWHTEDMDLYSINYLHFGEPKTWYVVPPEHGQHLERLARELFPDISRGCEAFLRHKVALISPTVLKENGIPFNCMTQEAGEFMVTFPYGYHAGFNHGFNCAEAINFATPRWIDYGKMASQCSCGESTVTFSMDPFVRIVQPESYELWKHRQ
Coupling enz – coupling enzyme interference in Giardia aldolase counter-screen; actives 0.67% (n = 290,000); activity change, negative = inhibition, % at 58.2 µM, hits read low; coupling enzyme system counterscreen, AmpLite Red fluorescence; in the data active means activity change below about -30%
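Counterscreen lacking aldolase: glyceraldehyde-3-phosphate coupling-enzyme reagent preincubated 10 min at RT with compound (at 57.5 uM final), then substrate/coupling system with AmpLite Red added; fluorescence read at 525/598 nm after 20 min RT.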
RGS12 GoLoco inh – RGS12 GoLoco-Gai1 interaction inhibition; P63096; Gai1:RGS12 GoLoco peptide FP, rhodamine, 10 min; Potency, µM (highest dose often 61.6 µM), for the others: at the top dose activity, negative = inhibition, usual class: inhibitors; actives 0.44% (n = 230,000); AID 880; active means well fitted inhibition curve with a large enough effect, not every such curve was filed as active; inactive means no such curve, though single readings can be large or run the other way; further: potency means the concentration at half of the fitted maximal effect; nearly all actives have a fitted effect of over 30% in size
Sfp inh – blocks B. subtilis Sfp PPTase activity. Q9F4F7. Biochemical Sfp PPTase activity, qHTS. Potency, µM, for inactives: largest response in the series, negative = inhibition, actives largely listed as inhibitors. actives 3.5% (n = 310,000);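 further: the enzyme is Sfp with the accession as filed and its product quenches rhodamine fluorescence; potency means the concentration at half of the fitted maximal effect; 0% = enzyme reaction without inhibitor and -100% = no enzyme wells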
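After 15 min at room temperature with compound, 15 nM Sfp received 5 uM rhodamine-CoA plus 12.5 uM BHQ-2-ybbR (50 mM Hepes pH 7.6, 10 mM MgCl2). Rate came from the fluorescence difference over 30 min, ex 525/em 598 nm.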
NPSR antagonist – antagonists of human neuropeptide S receptor cAMP signaling; AID 1461; CHO-NPSR cells, cAMP TR-FRET, antagonist mode; Q6W5P4; Potency, µM (titrated, usually from 38.3 µM), without a hit: top-dose activity change, negative = inhibition, actives largely listed as inhibitors; actives 1% (n = 220,000); further: potency means the concentration at half of the fitted maximal effect; nearly all actives have a fitted effect of over 50% in size
Target sequence (Q6W5P4 whole entry, looked up): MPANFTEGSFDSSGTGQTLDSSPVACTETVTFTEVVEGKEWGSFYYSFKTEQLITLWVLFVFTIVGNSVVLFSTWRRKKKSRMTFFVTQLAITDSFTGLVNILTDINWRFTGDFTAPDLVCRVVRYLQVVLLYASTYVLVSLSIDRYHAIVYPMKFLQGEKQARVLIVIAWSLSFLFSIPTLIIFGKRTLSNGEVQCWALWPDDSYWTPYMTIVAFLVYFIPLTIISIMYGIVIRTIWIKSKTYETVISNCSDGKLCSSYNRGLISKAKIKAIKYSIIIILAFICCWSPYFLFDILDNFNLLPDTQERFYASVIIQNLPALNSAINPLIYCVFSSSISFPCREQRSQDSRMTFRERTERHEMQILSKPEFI
ALDH1A1 block – ALDH1A1 (human) enzyme inhibition | P00352 | Purified ALDH1A1, NADH fluorescence, propionaldehyde substrate | Potency, µM (top dose mostly 75.3 µM), inactives show at the top dose activity, negative = inhibition, hits mostly inhibitors | actives 7.3% (n = 220,000); active means well fitted inhibition curve with a large enough effect, not every such curve was filed as active; inconclusive means small, poorly fitted or top-dose-only effect, or another doubt; inactive means no such curve, though single readings can be large or run the other way;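 further: potency means the concentration at half of the fitted maximal effect; plate controls were no enzyme wells and a reference inhibitor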
Starred values were filed as active, the others as inactive; ? = inconclusive; · = no result shown; [ ] = dose if it differs, or a comment. Shown are actives, neighbours in structure and some others; about 8.5% of the full set was active somewhere. Unless noted, the call rests on the fitted dose curve; in most records, active means well fitted curve in the direction sought with a large enough effect; inconclusive means small, poorly fitted or top-dose-only effect, or another doubt; inactive means no such curve, though single readings can be large; an effect the other way counts as inactive or inconclusive. Unless noted, on the % scale 0 is the no-effect control and ±100 the full control effect.

SMILES	KDM4E inh	Coupling enz	RGS12 GoLoco inh	Sfp inh	NPSR antagonist	ALDH1A1 block
Cc1nc2ccc(NC(=O)N3CCCCC3)cc2nc1C	?	-3.0	5.5%	-7.7%	2.0%	?
CCOc1ccc(CC(=N)C2=C(O)CC(C)(C)CC2=O)cc1OCC	4.0%	1.7	-7.8%	4.0%	3.3%	-1.9%
CCOC(=O)c1ccc(NC(=S)Nc2cccc(C)n2)cc1	-3.2%	4.4	0.3%	-9.9%	-31.1%	3.2%
CCN(CC)C(=O)c1cc(Cl)ccn1	-4.8%	0.6	7.7%	44.7µM*	6.3%	31.6µM*
CC(=O)c1cc(C(=O)c2ccccc2)sc1Nc1ccccc1	?	-3.9	3.2%	79.4µM*	-18.3%	?
O=C1C2C3C=CC(C3)C2C(=O)N1CNc1ccc(O)cc1 (configuration not stated)	?	-54.5*	-33.7%	56.2µM*	-18.9%[46.1 µM]	?
CCOC(=O)c1c(NC(=O)Cc2cccs2)sc(C)c1C	-10.9%	4.2	73.1%	20µM*	-16.6%[46.1 µM]	12.6µM*
COc1ccccc1N1C(=O)N(CC(=O)C(C)(C)C)c2ccccc2S1(=O)=O	·	-2.9	·	9.4%	·	·
COc1ccc(C(=O)Nc2ccc(S(=O)(=O)NC(C)(C)C)cc2)cc1[N+](=O)[O-]	-7.9%	-0.1	-1.8%	-4.6%	6.8%	17.8µM*
Cc1ccc(C)c(NC(=O)CN(C)C(=O)c2cccc(S(=O)(=O)N3CCN(Cc4ccccc4)CC3)c2)c1	·	·	·	2.6%	·	·
CC(=O)OCCN(C)c1cc(SC(C)C)c2nonc2c1[N+](=O)[O-]	-8.8%	-23.0	-8.9%	-27.2%	-22.9%	?
COc1cc(NC(=O)C2CCCN2S(=O)(=O)c2ccc3c(c2)CC(C)N3C(C)=O)cc(OC)c1 (configuration not stated)	·	-2.0	·	11.4%	·	·
Cc1cc(C)c(C#N)c(=N)o1	?	0.4	22.4µM*	14.1µM*	12.5%[46.1 µM]	?
CCOC(=O)N1CCN(c2ncnc3c2cnn3-c2ccc(Cl)cc2)CC1	-21.1%	2.6	-7.6%	4.9%	-14.8%[46.1 µM]	3.98µM*
COC(=O)[C@@]1(Cc2ccccc2)[C@H]2c3cc(C(=O)N(C)C)n(Cc4cc(F)c(F)c(F)c4)c3C[C@H]2CN1C(=O)c1ccccc1	?	3.9	3.6%	0.1%	·	-4.8%
O=C(O)C(c1ccccc1)N1C(=O)/C(=C\c2ccc(-c3ccccc3Cl)o2)SC1=S (configuration not stated)	·	2.4	·	50.1µM*	·	·
Cc1cccc2cccnc12	·	·	-2.8%	·	·	2.2%
O=C(c1ccco1)N1CCC2(CCN(Cc3ccccc3)CC2)CC1	·	0.2	7.7%	12.0%	·	17.8µM*
Cc1[nH][nH]c(=O)c1C(c1c(C)[nH][nH]c1=O)c1cn(C)c2ccccc12	9.1%	-65.1*	-0.4%	44.7µM*	36.3%	?
COc1ccc(OC)c(-n2c(C)cc(C=O)c2C)c1	-10.9%	0.1	11.1%	9.0%	5.0%	5.62µM*
O=C(CCN1C(=O)/C(=C\c2ccco2)SC1=S)Nc1ccc(C(=O)O)c(O)c1	·	-9.0	·	44.7µM*	·	·
Cc1cccc(OCc2nnc(SCc3cc(=O)n4cc(Br)ccc4n3)o2)c1	?	5.2	-3.7%	-5.2%	-17.9%[46.1 µM]	?
COC(=O)c1c(Cl)c2n3ccccc3c(C)c(-c3ccccc3)c-2c1C(=O)OC	?	-18.8	14.1µM*	-28.4%	6.4%	12.6µM*
COc1cccc(CN2CCN(Cc3cccc(Oc4ccccc4)c3)CC2)c1OC	·	1.9	·	79.4µM*	·	·
O=C(NCCCCc1ccccc1)C12CN(Cc3ccccc3)CC1C(c1ccc([N+](=O)[O-])cc1)=NO2 (configuration not stated)	-26.8%	-1.4	-11.8%	28.2µM*	-22.1%[46.1 µM]	11.2µM*
SMILES	KDM4E inh	Coupling enz	RGS12 GoLoco inh	Sfp inh	NPSR antagonist	ALDH1A1 block
Cc1ccc(NC(=O)Cc2ncc(C(F)(F)F)cc2Cl)cc1Cl	-2.6%	·	0.9%	7.2%	-19.6%[46.1 µM]	-2.9%
Cn1c(SCc2ccc(Cl)cc2)nnc1C1CC1	?	-25.2	-8.2%	-11.3%	0.4%	11.9µM*
Cc1cccc(Cn2cnc3c(sc4nc(C)cc(C)c43)c2=O)c1	·	1.6	·	-11.5%	·	·
O=C(NNc1ncc(C(F)(F)F)cc1Cl)c1c(Cl)cccc1Cl	1.2%	-1.6	14.2%	20.5%	?	2.6%
COc1ccc(-c2cc3c(=O)n(CC(=O)Nc4cccc(Cl)c4)nc(C)n3n2)cc1	·	-3.6	·	14.1%	·	·
CC(Sc1nc(-c2ccc(F)cc2)cs1)C(=O)Nc1ccc(Cl)cn1 (configuration not stated)	2.6%	0.5	1.7%	-2.1%	-1.7%	0.7%
NC(=O)COC(=O)CNC(=O)c1ccc(Cl)cc1	2.9%	3.5	-9.5%	11.6%	0.4%[46.1 µM]	2µM*
O=C1C=C(NCCOC23CC4CC(CC(C4)C2)C3)C2(CCCCC2)O1	2.4%	-0.9	9.4%	2.6%	-47.1%	?
O=C(CSc1cccc[n+]1[O-])Nc1cc2c(cc1Cl)C(=O)c1ccccc1C2=O	-1.4%	0.4	-3.5%	?	-49.7%	8.91µM*
COC(=O)C1=C(C)C(c2ccc(OC)cc2)NC(=S)N1 (configuration not stated)	-6.3%	-6.5	-6.0%	8.3%	0.5%[46.1 µM]	8.91µM*
CCOC(=O)C1CCCN(S(=O)(=O)c2ccc(OC)cc2)C1 (configuration not stated)	1.5%	1.6	0.1%	10.1%	-8.4%[46.1 µM]	3.16µM*
COc1cccc(C(=O)N2CCCc3ccccc32)c1	11.1%	-0.7	0.7%	-2.2%	-15.2%[46.1 µM]	-12.5%
COc1ccc2cc3cc(C(=O)N4CC(C)CC(C)C4)oc3nc2c1 (configuration not stated)	·	·	·	1.5%	·	·
Cc1ccc(NC(=O)N2CCCC2C(=O)Nc2ccc3c(c2)OCCO3)cc1 (configuration not stated)	·	-0.2	·	-9.1%	·	·
Cc1ccc2c(c1)C1(C)C(C(C)(C)N2C=O)C1(Cl)Cl (configuration not stated)	4.2%	2.0	6.0%	13.7%	-11.3%	·
CCOC(=O)c1c(NC(=O)c2ccccc2N(C)S(=O)(=O)c2ccccc2)sc2c1CCCC2	?	-1.5	2.8%	12.5%	-38.3%	?
Cc1ccc(-c2cc(-c3n[nH]c(=S)n3C)c3ccccc3n2)cc1	?	-0.6	-2.3%	?	-12.6%	?
COc1cccc(OC)c1C(=O)N1CCN(C(=O)c2ccc(-c3ccccc3)cc2)CC1	·	1.6	·	4.7%	·	·

From PubChem BioAssay
